The source of these data is PubChem BioAssay (Tox21).

Assay [1] can be described thus: qHTS assay to test for compound auto fluorescence at 535 nm (green) in HEK293 cells (AID 720680).
The nature of assay [2]: qHTS assay to test for compound auto fluorescence at 460 nm (blue) in HEK293 cell free culture (AID 720681). In short, it runs like this:
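Compounds were added to cell-free DMEM with 10% FBS and fluorescence read directly. The blue channel used 405 nm excitation and 460 nm emission, with triamterene as the reference fluorophore.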

Assay [3] in a line: qHTS assay to test for compound auto fluorescence at 535 nm (green) in HEK293 cell free culture (AID 720682). In short, it runs like this: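 Steps: dispense DMEM/10% FBS into empty wells; pin in compound or DMSO; measure fluorescence at 485/535 nm. Values are fluorescein equivalents.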
For orientation: qHTS replaces the single test concentration by a dilution series.

The nature of assay [4]: qHTS assay to test for compound auto fluorescence at 590 nm (red) in HEK293 cell free culture (AID 720683). Put shortly:
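Cell-free wells of DMEM with 10% FBS received compound, and intrinsic fluorescence was read at excitation/emission 540/590 nm. Values expressed as equivalence to Rose Bengal sodium.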

Assay [5] is described as follows: qHTS assay to test for compound auto fluorescence at 590 nm (red) in HepG2 cell free culture (AID 720684). In short, it runs like this: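 Rose Bengal sodium served as the reference for red signal. Test compounds were dispensed into serum-containing MEM (10% FBS) without cells, and plates were read at 540/590 nm.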
Assay [6] can be described thus: qHTS assay to test for compound auto fluorescence at 460 nm (blue) in HepG2 cell free culture (AID 720685). Put shortly:
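Cell-free plates of MEM plus 10% FBS received 23 nL compound or DMSO vehicle; blue-channel (405/460 nm) intensity scored against triamterene as reference fluorophore.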

Assay [7] can be described thus: qHTS assay to test for compound auto fluorescence at 535 nm (green) in HepG2 cell free culture (AID 720686).
Assay [8] in a line: qHTS assay to test for compound auto fluorescence at 460 nm (blue) in HepG2 cells (AID 720687). Put shortly: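 HepG2 cells in MEM with 10% FBS, attached overnight at 37 C, were exposed to compound or DMSO for 1 hr at 37 C, 5% CO2. Blue fluorescence was read at 405/460 nm, with triamterene as reference fluorophore.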
The target of assay [9] is Glucocorticoid receptor (Homo sapiens) (UniProt P04150). The assay can be described thus: qHTS assay to identify small molecule agonists of the glucocorticoid receptor (GR) signaling pathway (AID 720691; active = well fitted activation curve with a large enough effect in the signal ratio in the repeat runs, not every such curve was filed as active; inconclusive = weak or mixed curves, or effect the other way; inactive = no such curve, though single readings can be large or run the other way; the % refers to the signal ratio). To be noted: GR-bla HeLa, beta-lactamase reporter ratio, 18 h. Put shortly: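 Cells: GR-bla HeLa, endogenous GR with stably integrated GRE-beta-lactamase reporter. Treatment 18 h, 37 C, compounds delivered in DMSO. Detection via LiveBLAzer B/G FRET substrate, 2 h RT, fluorescence intensity.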

Assay [10] shares this target. The assay is described as follows: qHTS assay to identify small molecule antagonists of the glucocorticoid receptor (GR) signaling pathway (AID 720692; active = well fitted inhibition curve with a large enough effect in the signal ratio in the repeat runs, not every such curve was filed as active; inconclusive = weak or mixed curves, or effect the other way; inactive = no such curve, though single readings can be large or run the other way; the % refers to the signal ratio; note: potency is the fitted concentration of half-maximal effect). Put shortly:
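Quantitative HTS in antagonist format: HeLa cells expressing endogenous GR and a stably integrated GRE-bla reporter, stimulated with 5 nM dexamethasone (final) alongside test compounds for 18 h.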

Where [11] appears, read: activation: at 62.4 µM (top of the series) unless noted.

Values without a mark were called inactive. Where a structure was tested more than once in an assay, its records may differ in their call. Active and inactive are the calls of the source. Unless noted, calls come from the whole dose curve; as a rule, active = well fitted curve in the direction sought with a large enough effect in the repeat runs; inconclusive = weak or mixed curves; inactive = flat fitted curve, though single readings scatter.
% is set by controls: 0 for no effect and ±100 for the full control effect.

Sequence of Glucocorticoid receptor (Homo sapiens) (P04150 whole entry, looked up): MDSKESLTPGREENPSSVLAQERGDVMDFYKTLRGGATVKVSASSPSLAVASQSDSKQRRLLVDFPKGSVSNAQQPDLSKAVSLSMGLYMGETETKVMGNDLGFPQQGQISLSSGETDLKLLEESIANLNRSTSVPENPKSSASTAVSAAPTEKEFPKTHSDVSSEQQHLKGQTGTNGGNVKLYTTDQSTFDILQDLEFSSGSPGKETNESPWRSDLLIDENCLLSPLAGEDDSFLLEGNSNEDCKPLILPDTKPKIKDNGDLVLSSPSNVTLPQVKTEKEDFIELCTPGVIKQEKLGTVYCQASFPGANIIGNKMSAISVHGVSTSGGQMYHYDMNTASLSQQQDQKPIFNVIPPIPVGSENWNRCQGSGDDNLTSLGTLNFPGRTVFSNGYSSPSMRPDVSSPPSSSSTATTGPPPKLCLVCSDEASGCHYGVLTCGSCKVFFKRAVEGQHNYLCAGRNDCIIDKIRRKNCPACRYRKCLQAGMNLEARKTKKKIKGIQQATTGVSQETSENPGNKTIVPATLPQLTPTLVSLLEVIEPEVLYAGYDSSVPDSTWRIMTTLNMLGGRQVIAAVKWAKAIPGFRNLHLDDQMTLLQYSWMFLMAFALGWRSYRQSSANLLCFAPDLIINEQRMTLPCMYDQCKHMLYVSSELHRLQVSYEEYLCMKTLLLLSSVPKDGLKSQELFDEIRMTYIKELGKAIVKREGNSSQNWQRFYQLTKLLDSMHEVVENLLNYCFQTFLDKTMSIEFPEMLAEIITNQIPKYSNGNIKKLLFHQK

In the case of `CC[Si](OC(C)=O)(OC(C)=O)OC(C)=O`, the molecule was classed as inactive in assay [1], in [3], in assay [4], in assay [5], in assay [7] and in assay [8]. In addition, the Potency result in [2] and in [6] was “inactive” throughout.
Take `Nc1c(S(=O)(=O)O)cc(Br)c2c1C(=O)c1ccccc1C2=O`: the outcome in assay [1], in [3], in [4], in assay [5], in assay [7] and in assay [8] was inactive. Besides, the Potency result in [2] and in assay [6] was “inactive” throughout.
As for `CC1=CC[C@H]2C[C@@H]1C2(C)C`, the molecule was called inactive in [1], in assay [3], in [4], in assay [5], in assay [7] and in [8]. In addition, the Potency entry in assay [2] and in assay [6] was “inactive” each time.
Turning to `C=C(C)C(=O)OCCCCCCCCCCCC`, the result in assay [1], in [3], in assay [4], in [5], in [7] and in assay [8] was inactive. The Potency result in assay [2], in assay [6], in assay [9] (setting [11]) and in [10] was “inactive” each time.
Turning to `Oc1ccc2ccccc2c1N=Nc1ccccc1`, the call in assay [1], in [3], in [4], in assay [5], in [7] and in [8] was inactive. The Potency result in assay [2] and in assay [6] was “inactive” throughout.
On to `OC[C@@H](O)[C@H](O)[C@H](O)[C@@H](O)CO`, for which the call in assay [1], in [3], in [4], in [5], in [7] and in assay [8] was inactive. The Potency entry in [2] and in [6] was “inactive” each time.
Take `CS(=O)(=O)Nc1ccc([N+](=O)[O-])cc1Oc1ccccc1`: the molecule was classed as inactive in assay [1], in [3], in [4], in [5], in assay [7] and in assay [8]. Also, the Potency result in assay [2] and in assay [6] was “inactive” throughout.
`COCC(C)O` (configuration not stated): the molecule was classed as inactive in assay [1], in [3], in assay [4], in [5], in assay [7] and in assay [8]. Besides, the Potency entry in assay [2], in assay [6], in assay [9] (setting [11]) and in [10] was “inactive” throughout.
With `CC1(C)CC(N=C=O)CC(C)(CN=C=O)C1` (configuration not stated), the outcome in [1], in assay [3], in [4], in [5], in assay [7] and in assay [8] was inactive. In addition, the Potency entry in [2] and in [6] was “inactive” throughout.
For `CN(CCOc1ccc(CC2SC(=O)NC2=O)cc1)c1ccccn1` (configuration not stated), the call in assay [1], in [3], in assay [4], in assay [5], in [7] and in [8] was inactive. Also, the Potency entry in assay [2] and in assay [6] was “inactive” in each case.
For `CCCCC(CC)COC(=O)/C=C\C(=O)OCC(CC)CCCC` (configuration not stated), the call in [1], in assay [3], in [4], in assay [5], in [7] and in assay [8] was inactive. The Potency entry in assay [2], in assay [6] and in assay [9] (setting [11]) was “inactive” throughout.
Consider `CCC(C)C=O` (configuration not stated), for which the outcome in [1], in assay [3], in assay [4], in [5], in assay [7] and in assay [8] was inactive. For the same molecule, the Potency entry in [2] and in assay [6] was “inactive” throughout.
In the case of `CC(=O)CCc1ccccc1`, the molecule was classed as inactive in [1], in assay [3], in assay [4], in [5], in [7] and in [8]. Moreover, the Potency result in assay [2] and in [6] was “inactive” each time.
As to `S=c1nc[nH]c2nc[nH]c12`, the result in assay [1], in [3], in assay [4], in [5], in assay [7] and in [8] was inactive. In addition, the Potency entry in assay [2] and in [6] was “inactive” each time.
`CC1Cc2ccccc2N1NC(=O)c1ccc(Cl)c(S(N)(=O)=O)c1` (configuration not stated): the result in assay [1], in assay [3], in assay [4], in assay [5], in [7] and in assay [8] was inactive. Further, the Potency entry in assay [2] and in assay [6] was “inactive” in each case.
For the molecule `COC(=O)Nc1nc2ccc(Sc3ccccc3)cc2[nH]1`, the outcome in [1], in assay [3], in [4], in [5], in [7] and in assay [8] was inactive. Besides, the Potency result in assay [2] and in assay [6] was “inactive” each time. The figures for the activation in assay [9] (setting [11]) and in [9] (at 62.4 µM (top of the series)) were 2.86% [inconclusive] [at 29.2 µM] (active) and 2.36%, respectively.
Turning to `Oc1ccc(OCc2ccccc2)cc1`, the molecule was classed as inactive in [1], in [3], in [4], in assay [5], in assay [7] and in assay [8]. For the same molecule, the Potency result in [2], in [6] and in [9] (setting [11]) was “inactive” in each case.
`Clc1ccc(Cl)c(Cl)c1Cl`: the result in assay [1], in assay [3], in assay [4], in [5], in assay [7] and in [8] was inactive. Moreover, the Potency entry in [2], in assay [6], in [9] (setting [11]) and in [10] was “inactive” each time.
For `CC1=C(/C=C/C(C)=C/C=C/C(C)=C/CO)C(C)(C)CCC1`, the outcome in assay [1], in assay [3], in [4], in [5], in [7] and in assay [8] was inactive. Also, the Potency entry in [2] and in assay [6] was “inactive” in each case.
In the case of `O=[N+]([O-])C(CO)(CO)CO`, the call in [1], in assay [3], in assay [4], in [5], in assay [7] and in assay [8] was inactive. The Potency result in [2] and in assay [6] was “inactive” each time.
With `CC1COc2ccccc2N1C(=O)C(Cl)Cl` (configuration not stated), the call in [1], in [3], in assay [4], in [5], in assay [7] and in assay [8] was inactive. For the same molecule, the Potency result in [2], in [6] and in assay [9] (setting [11]) was “inactive” throughout.
On to `C=CC(=O)OCCCCCCCC(C)C`, for which the molecule was called inactive in assay [1], in assay [3], in assay [4], in assay [5], in assay [7] and in assay [8]. The Potency entry in assay [2] and in [6] was “inactive” throughout.
For the molecule `CC(C)n1c(/C=C/[C@@H](O)C[C@@H](O)CC(=O)O)c(-c2ccc(F)cc2)c2ccccc21`, the result in [1], in assay [3], in [4], in [5], in assay [7] and in [8] was inactive. The Potency result in assay [2] and in assay [6] was “inactive” in each case.
Take `O=C(c1ccc(O)cc1)c1ccc(O)cc1O`: the molecule was classed as inactive in assay [1], in [3], in [4], in assay [5], in assay [7] and in assay [8]. For the same molecule, the Potency result in [2], in [6] and in assay [9] (setting [11]) was “inactive” throughout.
Consider `COC(=O)c1ccc(C(=O)OC)cc1`, for which the call in assay [1], in assay [3], in [4], in [5], in [7] and in assay [8] was inactive. The Potency result in [2] and in assay [6] was “inactive” in each case.
On to `Oc1c(Cl)cc(Cl)c(Cl)c1Cl`, for which the outcome in assay [1], in assay [3], in assay [4], in [5], in [7] and in assay [8] was inactive. The Potency result in assay [2], in [6] and in assay [9] (setting [11]) was “inactive” throughout. The Potency in assay [10] was 49 µM (active).
